In the supplement of paper PMC12636033:
± gives the standard deviation of the averaged measurements. Whole data set: some 33,000 sequences, median “E-score (rank enrichment, -0.5 to 0.5)” near -0.0068, cut for the highest 2% near 0.24. The sample as a whole holds a higher share of the highest values than the screen did.

Test system: muMax20 (Max(13-93) K31hArg/K57hArg, M65Nle)
Assay: PBM 8-mer E-score (E-score (rank enrichment, -0.5 to 0.5)); higher = stronger preferential binding
Method: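 Protein binding microarray (universal PBM chip covering all 10-mers in fixed probe flanks) with chemically synthesized human Max(13-93) bHLH-LZ analogs (not full-length Max) bearing noncanonical residues (hArg, Tha, Aib, Nle at 65) and aromatic Cys staples. Read-out per 8-mer (and its reverse complement): E-score (rank-based enrichment, -0.5 to 0.5) and Z-score of median probe intensity.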

Row | Sequence | PBM 8-mer E-score
1 | AAAGATAA | 0.2372 ± 0.001
2 | CTACTAAG | -0.0701 ± 0.18
3 | AAGGATAT | 0.247 ± 0.062
4 | AACTACAA | 0.0818 ± 0.066
5 | GGGCTAAC | -0.0713 ± 0.048
6 | ATGCATCA | 0.276 ± 0.059
7 | TATTATAA | 0.28 ± 0.079
8 | ATTCGCCA | -0.152 ± 0.018
9 | ATCAATTG | 0.262 ± 0.073
10 | ATATTACC | 0.244 ± 0.0062
11 | CGGTCGGC | -0.2874 ± 0.0021
12 | CGTTGGGA | -0.0152 ± 0.0038
13 | GAAAACCC | 0.11 ± 0.0093
14 | AATCAGCG | -0.0368 ± 0.011
15 | CCATATTA | 0.124 ± 0.062
16 | CTCCCGTA | 0.0488 ± 0.069
17 | ACTGGATC | -0.0849 ± 0.029
18 | AAAAATAA | 0.0636 ± 0.065
19 | CTATGTGC | 0.175 ± 0.034
20 | ACGTGAAT | 0.235 ± 0.083
21 | CCGTTAAA | -0.00804 ± 0.013
22 | GCATGTTA | 0.116 ± 0.14

Row | Sequence | PBM 8-mer E-score
23 | CGTCTAGC | -0.0301 ± 0.083
24 | ACGTATTG | 0.0861 ± 0.067
25 | CAAAACCA | 0.0801 ± 0.046
26 | AAATATAC | 0.209 ± 0.032
27 | AAAAAGCG | 0.0746 ± 0.018
28 | GCCTCAGA | -0.218 ± 0.018
29 | AGGTGTTC | 0.157 ± 0.0061
30 | CTACTATA | 0.249 ± 0.062
31 | ATTGAAAC | 0.154 ± 0.059
32 | TCCCGACA | -0.0715 ± 0.11
33 | ATCACACC | 0.12 ± 0.065
34 | AATTAGTA | 0.28 ± 0.034
35 | CCCTTGTA | 0.0442 ± 0.13
36 | TGGCAAAA | -0.0471 ± 0.026
37 | ACCAATTC | -0.0667 ± 0.11
38 | CGAGAAGA | 0.0468 ± 0.0088
39 | ACCAATTA | 0.247 ± 0.095
40 | AATTAAAC | 0.268 ± 0.072
41 | CCATAGAC | -0.0388 ± 0.035
42 | ACAAACGT | 0.0903 ± 0.12
43 | CCTGCTGC | -0.107 ± 0.061
44 | AGAATCGA | -0.018 ± 0.077

Row | Sequence | PBM 8-mer E-score
45 | ACACATGA | 0.148 ± 0.068
46 | ACTATAGG | 0.0643 ± 0.011
47 | CTTAACAC | 0.149 ± 0.092
48 | GTTAGATA | 0.164 ± 0.13
49 | CACGTGGG | 0.447 ± 0.062
50 | CATATATG | 0.259 ± 0.017
51 | ATAAATAA | 0.231 ± 0.0076
52 | TAATGCCA | 0.142 ± 0.036
53 | ATAGAGCC | -0.106 ± 0.093
54 | AGTCGACT | 0.176 ± 0.13
55 | CTAACTCA | 0.0355 ± 0.056
56 | GAGCACCC | -0.166 ± 0.061
57 | CAAGAAGG | 0.158 ± 0.048
58 | GCTAGAGC | -0.122 ± 0.12
59 | ACATGCAG | 0.032 ± 0.14
60 | TACATACA | 0.26 ± 0.025
61 | CTCGTACA | 0.041 ± 0.08
62 | AAGATAGT | 0.0344 ± 0.11
63 | CAATACTA | 0.16 ± 0.062
64 | CGCAACAA | 0.257 ± 0.049
65 | CCACCGCA | -0.117 ± 0.1
66 | AACGTGAC | 0.155 ± 0.0051

Row | Sequence | PBM 8-mer E-score
67 | ACATGCAT | 0.294 ± 0.053
68 | CCGCGAGG | -0.191 ± 0.082
69 | AGTTAGCA | 0.0279 ± 0.055
70 | ATGACACG | 0.238 ± 0.041
71 | CTTTTTCA | 0.0825 ± 0.076
72 | ACGTGCGG | 0.105 ± 0.078
73 | ACCCCGCC | 0.27 ± 0.04
74 | CGAGCACC | -0.226 ± 0.0053
75 | ACACAAAC | 0.25 ± 0.056
76 | ACAACAAC | 0.125 ± 0.024
77 | ATAGCGTA | -0.019 ± 0.055
78 | AAACAAAT | 0.284 ± 0.031
79 | CTACTATC | 0.132 ± 0.0082
80 | AAAACAGT | 0.252 ± 0.029
81 | GAGATGGC | 0.0296 ± 0.023
82 | ATCGTACA | 0.159 ± 0.048
83 | GACGTTGA | 0.0147 ± 0.11
84 | AAAAGCAG | -0.0145 ± 0.05
85 | CTACTAAC | 0.237 ± 0.013
86 | CAACTTGG | -0.0581 ± 0.1
87 | AGTAGTAA | 0.151 ± 0.057
88 | AACAATTC | 0.127 ± 0.014

Row | Sequence | PBM 8-mer E-score
89 | ATCCTTGG | -0.0154 ± 0.11
90 | AACATTGG | -0.0243 ± 0.2
91 | AACAGTAA | -0.00834 ± 0.034
92 | AAAACATA | 0.165 ± 0.084
93 | GTAACGTA | 0.0209 ± 0.03
94 | AGAATATC | 0.129 ± 0.027
95 | CCATGTCG | -0.0015 ± 0.13
96 | GAGTAACA | 0.164 ± 0.033
97 | AGTGTGAG | 0.163 ± 0.14
98 | GCGTGGTA | 0.148 ± 0.095
99 | AACTTACG | 0.0512 ± 0.088
100 | ATAACATC | 0.249 ± 0.13
101 | ACATATAT | 0.323 ± 0.054
102 | CCAAAACA | 0.231 ± 0.1
103 | GAACCCAA | -0.136 ± 0.086
104 | GGAAAGGA | -0.246 ± 0.099
105 | ATGCGCAC | -0.00186 ± 0.029
106 | ACATGCTA | 0.164 ± 0.071
107 | CAGATCAA | -0.0923 ± 0.011
108 | ATTATTTC | 0.186 ± 0.039
109 | AATCACCA | 0.133 ± 0.014
110 | CACGTGAG | 0.344 ± 0.11
